PubChem BioAssay (NCATS)
Records with an inconclusive call do not appear. Unmarked numbers belong to inactive results. Activity calls are given as the source filed them. Calls come from the whole dose curve; as a rule, active = well fitted cell-killing curve with a large enough effect; inconclusive = small, poorly fitted or top-dose-only effect, or effect the other way; inactive = no such curve, though single readings can be large or run the other way. Starred links: 1 amine or outer side, 2 acyl side, 3 side chain; linkers in the order of their positions; H or OH if unused. Positions of bridges follow the written chain, without caps; N, C: chain ends. Non-standard residues stand in square brackets, D forms with d. Residues, ends and D or L forms follow the SMILES beside them. Chains are numbered I, II in the order given. Actinocin(9to1) = Cc1c2oc3c(C)ccc(C(=O)[*:1])c3nc-2c(C(=O)[*:2])c(N)c1=O; NMeV = CN[CH](C(=O)O)C(C)C; Sar = CNCC(=O)O

Test: Quantitative High-Throughput drug screen in 47 multiple myeloma cell lines against the NCATS MIPE library collection: LP1_DSMZ cell viability assay (AID 1918982)
Conditions: LP1 myeloma viability, CellTiter-Glo ATP luminescence, 48 h; series mostly up to 45.8 µM; viability (% of control): at the top concentration
Summary of the method: (§1)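 Inhibition of viability over 48 h was scored by ATP content (CellTiter-Glo) in 500-cell wells. Zero and full viability were defined by media-only and DMSO-only wells.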
Note: nearly all actives have a fitted effect of over 35% in size.
Potency is the fitted concentration of half-maximal effect.

Structure (SMILES)	Potency	viability (% of control)
CC(C)c1cnn2c(NCc3ccccc3)cc(NCCCCCCN)nc12	18.7 µM (active)	–
CC(C=CC(=O)NO)=C[C@@H](C)C(=O)c1ccc(N(C)C)cc1	0.372 µM (active)	–
CN1[C@H]2CC(OC(=O)[C@@H](CO)c3ccccc3)C[C@H]1[C@H]1O[C@H]12 (some centres undefined)	–	112% [at 23.2 µM]
c1ccc(CNc2nc(NCc3ccccc3)c3ccccc3n2)cc1	23.5 µM (active)	–
CN(C)c1ccc2cc(C(=O)N[C@@H](CCCN=C(N)CCl)C(=O)NCc3ccccc3)ccc2c1	14.8 µM (active)	–
COc1cccc2c1C(=O)c1c(O)c3c(c(O)c1C2=O)C[C@@](O)(C(=O)CO)C[C@H]3O[C@H]1C[C@H](N)[C@H](O)[C@H](C)O1	0.0743 µM (active)	–
CCC(C(=O)O)C1CCC(C)C(C(C)C(O)C(C)C(=O)C(CC)C2OC3(C=CC(O)[C@@]4(CC[C@](C)(C5CC[C@@](O)(CC)C(C)O5)O4)O3)C(C)CC2C)O1 (some centres undefined)	4.69 µM (active)	–
CCC(C=C[C@@H]1OC(=O)C=C[C@H]1C)=C[C@H](C)CC=CC(C)=C[C@@H](C)C(=O)[C@@H](C)[C@H](O)[C@@H](C)CC(C)=CC(=O)O	0.0277 µM (active)	–
CC(C)C[C@H](NC(=O)CNC(=O)c1cc(Cl)ccc1Cl)B1OC(=O)CC(CC(=O)O)(C(=O)O)O1 (some centres undefined)	0.0743 µM (active)	–
COc1cc2c(cc1OC)[C@@H]1C(=O)c3ccc4c(c3O[C@@H]1CO2)C=CC(C)(C)O4	0.0296 µM (active)	–

Test: Quantitative High-Throughput drug screen in 47 multiple myeloma cell lines against the NCATS MIPE library collection: KMS28PE_JCRB cell viability assay (AID 1918983)
Conditions: KMS28PE multiple myeloma viability, CellTiter-Glo ATP, 48 h; series mostly up to 45.8 µM; viability, % of DMSO control: at the top concentration
Summary of the method: as §1

Structure (SMILES)	Potency	viability, % of DMSO control
CCc1ccc(C(=O)Nc2cc(CN3CCN(C)CC3)cc(C(F)(F)F)c2)cc1C#Cc1cnc2ccnn2c1	16.6 µM (active)	–
C=CC[C@@H]1C=C(C)C[C@H](C)C[C@H](OC)[C@H]2O[C@@](O)(C(=O)C(=O)N3CCCC[C@H]3C(=O)O[C@H](C(C)=C[C@@H]3CC[C@H](O)[C@H](OC)C3)[C@@H](C)[C@@H](O)CC1=O)[C@@H](C)C[C@@H]2OC	2.35 µM (active)	–
CO[C@@H]1[C@@H](O)[C@H](O)[C@@H](n2c3c(Cl)cccc3c3c4c(c5c6cccc(Cl)c6[nH]c5c32)C(=O)NC4=O)O[C@@H]1CO	1.32 µM (active)	–
Cc1cc(O)c2c(c1)C(=O)c1cccc(O)c1C2=O	–	187%
C[C@H](NC(=O)C(C#N)=Cc1cccc(Br)n1)c1ccccc1	3.72 µM (active)	–
Cn1cnc(=N)c2[nH]cnc21	0.105 µM (active)	–
CC(C)N1[N]C(=C2C=c3cc(O)ccc3=N2)c2c(N)ncnc21	0.209 µM (active)	–
COc1cccc2c1C(=O)c1c(O)c3c(c(O)c1C2=O)C[C@@](O)(C(=O)CO)C[C@@H]3O[C@H]1C[C@H](N)[C@@H](O)[C@H](C)O1	0.526 µM (active)	–
COc1cc(C=CC(=O)CC(=O)C=Cc2ccc(O)c(OC)c2)ccc1O	17.1 µM (active)	–
CCC[C@H]1C[C@H](C(=O)N[C@@H]([C@@H]2O[C@@H](SC)[C@@H](O)[C@@H](O)[C@@H]2O)[C@H](C)Cl)N(C)C1	–	124%
C=CC(=O)Nc1ccc2ncnc(Nc3ccc(OCc4cccc(F)c4)c(Cl)c3)c2c1	2.64 µM (active)	–
OCc1ccccc1O[C@@H]1O[C@H](CO)[C@H](O)[C@H](O)[C@H]1O	–	151%
Cn1cc(C2=C(c3c4n(c5ccccc35)CCC(CN)C4)C(=O)NC2=O)c2ccccc21 (centres undefined)	18.7 µM (active)	–
O=C(Nc1cccc(Nc2ncc(Br)c(NCCc3cnc[nH]3)n2)c1)N1CCCC1	14.8 µM (active)	–
C=CCNc1c(O)cc2c(O)c1C[C@@H](C)C[C@H](OC)[C@@H](O)[C@@H](C)C=C(C)[C@H](OC(N)=O)[C@@H](OC)C=CC=C(C)C(=O)N2	0.418 µM (active)	–
C[C@@H]1CC[C@@]2(OC1)OC1CC3C4CC=C5CC(O)CCC5(C)C4CCC3(C)C1[C@@H]2C (some centres undefined)	–	127%
CCS(=O)(=O)Nc1ccc2[nH]c(O)c(C(=Nc3ccc(CN4CCCCC4)cc3)c3ccccc3)c2c1	1.05 µM (active)	–
CCN(CC)CCNC(=O)c1c(C)[nH]c(C=C2C(=O)Nc3ccc(F)cc32)c1C	5.4 µM (active)	–
O=C1NC(=O)[C@@H](c2cn3c4c(cccc24)CCC3)[C@H]1c1c[nH]c2ccccc12	0.833 µM (active)	–
COC1=C2C[C@@H](C)C[C@H](OC)[C@@H](O)[C@@H](C)C=C(C)[C@H](OC(N)=O)[C@@H](OC)C=CC=C(C)C(=O)NC(=CC1=O)C2=O	0.132 µM (active)	–

Structure (SMILES)	Potency	viability, % of DMSO control
NC(=NCCCCCCN=C(N)N=C(N)Nc1ccc(Cl)cc1)N=C(N)Nc1ccc(Cl)cc1	16.6 µM (active)	–
Nc1nc(N)c2nc(-c3cccc(O)c3)c(-c3cccc(O)c3)nc2n1	26.4 µM (active)	–
CC(C)C[C@H](NC(=O)[C@@H](NC(=O)c1cccc(-c2ccccc2)n1)[C@@H](C)O)B(O)O	0.0235 µM (active)	–
O=C1CSC(=O)N1C(CCc1ccncc1)COc1ccc(-c2cccc([N+](=O)[O-])c2)cc1 (centres undefined)	9.35 µM (active)	–
C#C[C@]1(O)CC[C@@H]2[C@@H]3CCC4=CC(=O)CC[C@@H]4[C@H]3CC[C@@]21CC	–	75.8%
CC(=O)O[C@@]12CO[C@H]1C[C@H](O)[C@@]1(C)C(=O)[C@H](O)C3=C(C)[C@@H](OC(=O)C(O)[C@@H](NC(=O)OC(C)(C)C)c4ccccc4)C[C@@](O)([C@@H](OC(=O)c4ccccc4)[C@@H]21)C3(C)C (some centres undefined)	–	65.6%
C[C@H](NCc1ccc(OCc2cccc(F)c2)cc1)C(N)=O	9.35 µM (active)	–
C[C@@]12C(=O)OC(=O)[C@@]1(C)C1CCC2O1	2.35 µM (active)	–
Cc1c2oc3c(C)ccc(C(=O)NC4C(=O)NC(C(C)C)C(=O)N5CCCC5C(=O)N(C)CC(=O)N(C)C(C(C)C)C(=O)OC4C)c3nc-2c(C(=O)NC2C(=O)NC(C(C)C)C(=O)N3CCCC3C(=O)N(C)CC(=O)N(C)C(C(C)C)C(=O)OC2C)c(N)c1=O (centres undefined) (I: TVP[Sar][NMeV] / II: TVP[Sar][NMeV]; ester I:1-I:C, II:1-II:C; linker I:N-II:N via Actinocin(9to1); configuration not given here)	–	8.71%
CC(C)c1cnn2c(NCc3ccccc3)cc(NCCCCCCN)nc12	14.8 µM (active)	–
CC(C=CC(=O)NO)=C[C@@H](C)C(=O)c1ccc(N(C)C)cc1	0.296 µM (active)	–
CN1[C@H]2CC(OC(=O)[C@@H](CO)c3ccccc3)C[C@H]1[C@H]1O[C@H]12 (some centres undefined)	–	131% [at 23.2 µM]
c1ccc(CNc2nc(NCc3ccccc3)c3ccccc3n2)cc1	23.5 µM (active)	–
CN(C)c1ccc2cc(C(=O)N[C@@H](CCCN=C(N)CCl)C(=O)NCc3ccccc3)ccc2c1	11.8 µM (active)	–
COc1cccc2c1C(=O)c1c(O)c3c(c(O)c1C2=O)C[C@@](O)(C(=O)CO)C[C@H]3O[C@H]1C[C@H](N)[C@H](O)[C@H](C)O1	0.166 µM (active)	–
CCC(C(=O)O)C1CCC(C)C(C(C)C(O)C(C)C(=O)C(CC)C2OC3(C=CC(O)[C@@]4(CC[C@](C)(C5CC[C@@](O)(CC)C(C)O5)O4)O3)C(C)CC2C)O1 (some centres undefined)	16.6 µM (active)	–
CCC(C=C[C@@H]1OC(=O)C=C[C@H]1C)=C[C@H](C)CC=CC(C)=C[C@@H](C)C(=O)[C@@H](C)[C@H](O)[C@@H](C)CC(C)=CC(=O)O	0.0247 µM (active)	–
CC(C)C[C@H](NC(=O)CNC(=O)c1cc(Cl)ccc1Cl)B1OC(=O)CC(CC(=O)O)(C(=O)O)O1 (some centres undefined)	0.0526 µM (active)	–
COc1cc2c(cc1OC)[C@@H]1C(=O)c3ccc4c(c3O[C@@H]1CO2)C=CC(C)(C)O4	0.418 µM (active)	–
